# Experiments:
# Test in all cases: DAPPL (digital affinity profiling via proximity ligation, sequencing); 10 mM Tris-HCl pH 7.5, 50 mM NaCl, 1 mM DTT, 4% glycerol, room temperature, 30 min; GST-TFs on glutathione beads, 16-mer random dsDNA library, 0.1% formaldehyde crosslink after washing; high values mean tight binding
# FLI1 = biological target: T1, FLI1 (Homo sapiens, UniProt Q01543 1-452); details: protein: recombinant; tags: N-terminal GST; dsDNA, one strand shown
# T1 sequence: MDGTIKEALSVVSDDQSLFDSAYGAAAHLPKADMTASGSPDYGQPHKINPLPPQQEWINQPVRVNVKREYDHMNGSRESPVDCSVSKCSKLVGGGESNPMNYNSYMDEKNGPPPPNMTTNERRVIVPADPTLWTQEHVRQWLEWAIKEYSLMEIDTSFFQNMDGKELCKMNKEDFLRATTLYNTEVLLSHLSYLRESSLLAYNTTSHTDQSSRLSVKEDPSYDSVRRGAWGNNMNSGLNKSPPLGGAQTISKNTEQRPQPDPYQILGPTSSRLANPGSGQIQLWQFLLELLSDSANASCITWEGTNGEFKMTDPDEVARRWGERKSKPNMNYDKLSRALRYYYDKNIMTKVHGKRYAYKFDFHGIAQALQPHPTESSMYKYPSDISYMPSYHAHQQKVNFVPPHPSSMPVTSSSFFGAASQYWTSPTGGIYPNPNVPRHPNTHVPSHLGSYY
# In short: (§1)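 Human transcription factors fused to GST were expressed in yeast, captured on glutathione beads, given DNA barcodes and pooled with a GST-only negative control. Pools were incubated with 200 nmole of a 16-mer random double-stranded DNA library in Tris/NaCl/DTT/glycerol buffer at room temperature for 30 min. They were then washed, crosslinked with 0.1% formaldehyde, proximity-ligated (BsaI/T4 ligase, 1 h, 37 °C), PCR-amplified and sequenced on an Illumina NextSeq500. Binding signal is each 6-mer's read frequency for a factor divided by its frequency for the GST control.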
# ELK1 = biological target: T2, ELK1 (Homo sapiens, UniProt P19419 1-428); details: protein: recombinant; tags: N-terminal GST; dsDNA, one strand shown
# T2 sequence: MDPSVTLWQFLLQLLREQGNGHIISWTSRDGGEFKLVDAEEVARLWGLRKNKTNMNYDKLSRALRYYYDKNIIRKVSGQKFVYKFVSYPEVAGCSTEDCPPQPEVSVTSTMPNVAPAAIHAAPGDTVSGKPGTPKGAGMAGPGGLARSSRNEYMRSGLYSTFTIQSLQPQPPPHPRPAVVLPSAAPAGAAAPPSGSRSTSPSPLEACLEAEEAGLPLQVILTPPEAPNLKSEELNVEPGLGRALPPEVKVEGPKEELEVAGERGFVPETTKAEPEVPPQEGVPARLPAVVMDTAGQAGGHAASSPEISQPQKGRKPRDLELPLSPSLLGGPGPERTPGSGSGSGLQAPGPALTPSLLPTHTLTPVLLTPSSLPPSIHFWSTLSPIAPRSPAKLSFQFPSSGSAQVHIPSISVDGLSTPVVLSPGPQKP
# In short: as §1
# GABPA = biological target: T3, GABPA (Homo sapiens, UniProt Q06546 1-454); details: protein: recombinant; tags: N-terminal GST; dsDNA, one strand shown
# T3 sequence: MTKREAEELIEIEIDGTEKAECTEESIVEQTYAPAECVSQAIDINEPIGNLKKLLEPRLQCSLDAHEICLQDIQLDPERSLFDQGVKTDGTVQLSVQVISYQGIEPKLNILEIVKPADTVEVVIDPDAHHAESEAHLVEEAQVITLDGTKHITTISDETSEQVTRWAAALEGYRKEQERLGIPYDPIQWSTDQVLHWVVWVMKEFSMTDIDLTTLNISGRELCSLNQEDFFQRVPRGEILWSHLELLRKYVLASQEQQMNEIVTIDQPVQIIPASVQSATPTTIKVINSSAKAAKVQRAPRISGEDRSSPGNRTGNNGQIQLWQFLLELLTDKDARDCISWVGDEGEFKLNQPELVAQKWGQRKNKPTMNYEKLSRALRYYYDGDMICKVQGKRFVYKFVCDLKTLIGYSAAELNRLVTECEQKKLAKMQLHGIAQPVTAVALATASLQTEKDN
# In short: as §1
# ERG = biological target: T4, ERG (Homo sapiens, UniProt P11308 1-479); details: protein: recombinant; tags: N-terminal GST; dsDNA, one strand shown
# T4 sequence: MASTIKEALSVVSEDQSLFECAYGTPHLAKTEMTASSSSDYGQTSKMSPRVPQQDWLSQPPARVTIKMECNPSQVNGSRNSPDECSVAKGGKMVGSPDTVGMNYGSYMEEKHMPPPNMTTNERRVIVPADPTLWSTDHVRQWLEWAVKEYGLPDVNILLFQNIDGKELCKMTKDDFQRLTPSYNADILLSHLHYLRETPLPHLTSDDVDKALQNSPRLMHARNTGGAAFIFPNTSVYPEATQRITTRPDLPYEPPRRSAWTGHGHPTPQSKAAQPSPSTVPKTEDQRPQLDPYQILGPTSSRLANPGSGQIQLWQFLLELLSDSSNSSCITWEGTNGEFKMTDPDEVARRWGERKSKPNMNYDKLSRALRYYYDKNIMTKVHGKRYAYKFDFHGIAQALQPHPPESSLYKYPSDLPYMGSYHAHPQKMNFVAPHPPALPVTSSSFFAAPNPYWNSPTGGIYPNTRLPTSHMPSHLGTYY
# In short: as §1
# ELF1 = ELF1 (Homo sapiens, UniProt P32519 1-619); details: protein: recombinant; tags: N-terminal GST; dsDNA, one strand shown
# Sequence of ELF1 (P32519 whole entry): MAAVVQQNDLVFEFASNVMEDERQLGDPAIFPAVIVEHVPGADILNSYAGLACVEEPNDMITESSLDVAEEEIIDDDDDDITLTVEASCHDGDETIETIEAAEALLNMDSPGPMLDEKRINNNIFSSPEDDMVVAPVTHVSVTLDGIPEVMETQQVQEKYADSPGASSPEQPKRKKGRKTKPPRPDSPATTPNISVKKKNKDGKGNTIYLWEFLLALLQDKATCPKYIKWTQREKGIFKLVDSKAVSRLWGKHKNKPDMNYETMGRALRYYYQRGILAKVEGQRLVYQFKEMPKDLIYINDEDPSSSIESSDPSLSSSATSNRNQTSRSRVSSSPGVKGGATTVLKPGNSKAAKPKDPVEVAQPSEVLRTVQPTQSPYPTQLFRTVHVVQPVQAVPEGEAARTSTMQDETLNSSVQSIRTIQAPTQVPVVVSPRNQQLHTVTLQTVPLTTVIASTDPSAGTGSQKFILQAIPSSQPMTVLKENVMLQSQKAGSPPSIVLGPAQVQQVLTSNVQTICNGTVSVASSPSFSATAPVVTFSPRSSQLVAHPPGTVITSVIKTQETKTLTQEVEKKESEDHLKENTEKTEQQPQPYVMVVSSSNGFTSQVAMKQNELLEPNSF
# In short: as §1
# EHF = biological target: T5, EHF (Homo sapiens, UniProt Q9NZC4 1-300); details: protein: recombinant; tags: N-terminal GST; dsDNA, one strand shown
# T5 sequence: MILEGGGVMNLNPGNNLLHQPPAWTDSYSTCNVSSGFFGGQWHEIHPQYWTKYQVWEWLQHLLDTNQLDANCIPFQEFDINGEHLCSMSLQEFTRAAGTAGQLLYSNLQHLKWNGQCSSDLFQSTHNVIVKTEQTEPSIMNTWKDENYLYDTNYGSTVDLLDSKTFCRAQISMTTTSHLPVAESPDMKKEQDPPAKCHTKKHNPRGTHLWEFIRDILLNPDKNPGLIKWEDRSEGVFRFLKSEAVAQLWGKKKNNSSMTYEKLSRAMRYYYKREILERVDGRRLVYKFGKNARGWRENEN
# In short: as §1
# SPI1 = SPI1 (Homo sapiens, UniProt P17947 1-270); details: protein: recombinant; tags: N-terminal GST; dsDNA, one strand shown
# In short: as §1
# SPIB = SPIB (Homo sapiens, UniProt Q01892 1-262); details: protein: recombinant; tags: N-terminal GST; dsDNA, one strand shown
# Sequence of SPIB (Q01892 whole entry): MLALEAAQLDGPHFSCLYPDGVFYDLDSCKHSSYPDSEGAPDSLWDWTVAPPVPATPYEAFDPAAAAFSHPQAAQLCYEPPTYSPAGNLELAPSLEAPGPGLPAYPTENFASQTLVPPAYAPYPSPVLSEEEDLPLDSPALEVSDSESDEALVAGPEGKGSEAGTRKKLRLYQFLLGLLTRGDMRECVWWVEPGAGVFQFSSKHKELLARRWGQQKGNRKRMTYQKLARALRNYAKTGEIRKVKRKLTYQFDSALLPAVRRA
# In short: as §1
# ELK3 = biological target: T6, ELK3 (Homo sapiens, UniProt P41970 1-407); details: protein: recombinant; tags: N-terminal GST; dsDNA, one strand shown
# T6 sequence: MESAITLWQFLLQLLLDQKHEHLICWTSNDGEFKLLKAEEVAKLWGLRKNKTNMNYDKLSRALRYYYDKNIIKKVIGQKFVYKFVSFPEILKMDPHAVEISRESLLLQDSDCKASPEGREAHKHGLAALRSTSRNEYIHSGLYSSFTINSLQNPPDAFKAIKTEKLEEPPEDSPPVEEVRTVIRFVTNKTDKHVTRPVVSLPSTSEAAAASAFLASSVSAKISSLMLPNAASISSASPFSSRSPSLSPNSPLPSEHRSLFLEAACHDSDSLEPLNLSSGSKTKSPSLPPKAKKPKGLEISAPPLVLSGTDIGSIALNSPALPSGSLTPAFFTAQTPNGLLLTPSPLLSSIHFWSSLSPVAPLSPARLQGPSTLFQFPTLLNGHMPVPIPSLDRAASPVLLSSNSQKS
# In short: as §1
# FEV = biological target: T7, FEV (Homo sapiens, UniProt Q99581 1-238); details: protein: recombinant; tags: N-terminal GST; dsDNA, one strand shown
# T7 sequence: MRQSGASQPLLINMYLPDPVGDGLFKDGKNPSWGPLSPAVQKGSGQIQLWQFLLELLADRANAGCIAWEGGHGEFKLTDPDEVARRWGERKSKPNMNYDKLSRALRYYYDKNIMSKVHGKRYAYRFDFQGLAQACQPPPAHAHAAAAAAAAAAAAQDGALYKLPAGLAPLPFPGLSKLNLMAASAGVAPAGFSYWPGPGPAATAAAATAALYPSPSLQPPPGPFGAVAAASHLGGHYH
# In short: as §1
# ETV5 = ETV5 (Homo sapiens, UniProt P41161 1-510); details: protein: recombinant; tags: N-terminal GST; dsDNA, one strand shown
# Sequence of ETV5 (P41161 whole entry): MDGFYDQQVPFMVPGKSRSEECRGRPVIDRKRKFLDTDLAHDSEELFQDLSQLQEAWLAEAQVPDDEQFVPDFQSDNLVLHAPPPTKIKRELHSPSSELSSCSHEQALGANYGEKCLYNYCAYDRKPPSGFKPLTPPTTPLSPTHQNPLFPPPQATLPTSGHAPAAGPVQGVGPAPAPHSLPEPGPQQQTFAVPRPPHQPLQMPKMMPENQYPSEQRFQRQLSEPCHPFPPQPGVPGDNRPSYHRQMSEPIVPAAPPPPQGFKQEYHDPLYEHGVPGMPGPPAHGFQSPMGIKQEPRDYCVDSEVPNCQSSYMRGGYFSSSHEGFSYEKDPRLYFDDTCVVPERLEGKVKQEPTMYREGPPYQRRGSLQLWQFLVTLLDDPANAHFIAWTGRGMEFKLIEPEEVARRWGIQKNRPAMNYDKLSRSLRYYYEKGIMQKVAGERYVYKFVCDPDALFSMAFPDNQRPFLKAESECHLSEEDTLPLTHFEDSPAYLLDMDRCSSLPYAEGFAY
# In short: as §1
# HSF1 = HSF1 (Homo sapiens, UniProt Q00613 1-529); details: protein: recombinant; tags: N-terminal GST; chain copies: 3; dsDNA, one strand shown
# Sequence of HSF1 (Q00613 whole entry): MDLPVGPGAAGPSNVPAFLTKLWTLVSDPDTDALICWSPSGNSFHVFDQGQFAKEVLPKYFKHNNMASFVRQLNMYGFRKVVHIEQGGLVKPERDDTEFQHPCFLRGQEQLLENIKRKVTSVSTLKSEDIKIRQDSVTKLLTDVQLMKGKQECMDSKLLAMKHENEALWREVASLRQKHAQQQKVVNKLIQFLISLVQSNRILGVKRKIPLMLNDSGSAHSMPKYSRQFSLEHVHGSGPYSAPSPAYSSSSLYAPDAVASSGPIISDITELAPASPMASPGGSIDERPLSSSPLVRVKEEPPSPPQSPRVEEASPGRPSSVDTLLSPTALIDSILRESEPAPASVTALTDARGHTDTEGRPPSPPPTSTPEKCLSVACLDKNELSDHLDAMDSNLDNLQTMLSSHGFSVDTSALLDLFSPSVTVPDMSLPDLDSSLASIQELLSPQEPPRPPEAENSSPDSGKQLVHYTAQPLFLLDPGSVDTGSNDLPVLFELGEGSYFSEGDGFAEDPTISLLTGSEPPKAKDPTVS
# In short: as §1
# SPIC = biological target: T8, SPIC (Homo sapiens, UniProt Q8N5J4 1-248); details: protein: recombinant; tags: N-terminal GST; dsDNA, one strand shown
# T8 sequence: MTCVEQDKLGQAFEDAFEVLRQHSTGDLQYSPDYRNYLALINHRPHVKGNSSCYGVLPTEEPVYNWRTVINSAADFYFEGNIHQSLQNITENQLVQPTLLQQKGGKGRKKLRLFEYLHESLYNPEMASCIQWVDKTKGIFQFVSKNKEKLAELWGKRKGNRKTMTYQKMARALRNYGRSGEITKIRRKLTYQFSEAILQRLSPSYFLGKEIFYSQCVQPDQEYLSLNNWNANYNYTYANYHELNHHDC
# In short: as §1
# ELF4 = ELF4 (Homo sapiens, UniProt Q99607 1-663); details: protein: recombinant; tags: N-terminal GST; dsDNA, one strand shown
# Sequence of ELF4 (Q99607 whole entry): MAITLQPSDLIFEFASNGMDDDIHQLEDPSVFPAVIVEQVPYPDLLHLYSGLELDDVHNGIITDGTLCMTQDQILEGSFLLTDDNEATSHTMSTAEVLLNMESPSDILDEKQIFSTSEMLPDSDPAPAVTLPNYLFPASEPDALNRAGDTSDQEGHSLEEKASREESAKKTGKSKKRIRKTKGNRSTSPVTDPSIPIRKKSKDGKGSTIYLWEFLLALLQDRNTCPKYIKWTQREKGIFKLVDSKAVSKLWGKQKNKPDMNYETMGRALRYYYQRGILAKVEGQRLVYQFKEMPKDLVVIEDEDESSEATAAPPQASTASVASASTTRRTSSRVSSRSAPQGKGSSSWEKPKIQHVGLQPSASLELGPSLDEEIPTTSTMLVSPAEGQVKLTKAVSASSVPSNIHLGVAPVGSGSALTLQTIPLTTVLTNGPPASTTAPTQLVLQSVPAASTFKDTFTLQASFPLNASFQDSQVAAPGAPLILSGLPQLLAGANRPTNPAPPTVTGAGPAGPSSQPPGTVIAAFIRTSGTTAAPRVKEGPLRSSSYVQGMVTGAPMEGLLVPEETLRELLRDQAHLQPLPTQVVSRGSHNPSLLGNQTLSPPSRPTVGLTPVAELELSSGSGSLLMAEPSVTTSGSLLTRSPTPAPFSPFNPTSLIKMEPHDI
# In short: as §1
# ELK4 = biological target: T9, ELK4 (Homo sapiens, UniProt P28324-2 1-405); details: protein: recombinant; tags: N-terminal GST; dsDNA, one strand shown
# T9 sequence: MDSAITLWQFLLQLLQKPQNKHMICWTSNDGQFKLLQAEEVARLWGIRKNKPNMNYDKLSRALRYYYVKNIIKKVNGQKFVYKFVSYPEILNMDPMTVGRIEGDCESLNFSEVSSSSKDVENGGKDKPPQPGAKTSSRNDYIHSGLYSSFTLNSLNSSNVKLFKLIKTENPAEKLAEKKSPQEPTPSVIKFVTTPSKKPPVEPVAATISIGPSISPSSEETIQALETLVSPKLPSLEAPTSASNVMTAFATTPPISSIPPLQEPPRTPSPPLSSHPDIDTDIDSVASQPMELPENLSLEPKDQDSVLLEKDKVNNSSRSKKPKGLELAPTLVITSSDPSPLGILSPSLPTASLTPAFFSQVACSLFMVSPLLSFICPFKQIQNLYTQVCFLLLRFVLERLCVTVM
# In short: as §1
# ETV2 = biological target: T10, ETV2 (Homo sapiens, UniProt O00321 1-342); details: protein: recombinant; tags: N-terminal GST; dsDNA, one strand shown
# T10 sequence: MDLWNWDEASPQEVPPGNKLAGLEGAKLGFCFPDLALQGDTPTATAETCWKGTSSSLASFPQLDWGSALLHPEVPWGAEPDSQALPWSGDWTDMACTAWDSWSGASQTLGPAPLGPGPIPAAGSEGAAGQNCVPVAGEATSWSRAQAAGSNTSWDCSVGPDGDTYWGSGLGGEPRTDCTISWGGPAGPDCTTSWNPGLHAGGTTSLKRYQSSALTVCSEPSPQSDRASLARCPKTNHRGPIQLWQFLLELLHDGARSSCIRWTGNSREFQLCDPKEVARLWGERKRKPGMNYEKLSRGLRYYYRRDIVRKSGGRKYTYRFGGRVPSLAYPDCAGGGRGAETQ
# In short: as §1
# ELF3 = biological target: T11, ELF3 (Homo sapiens, UniProt P78545 1-371); details: protein: recombinant; tags: N-terminal GST; dsDNA, one strand shown
# T11 sequence: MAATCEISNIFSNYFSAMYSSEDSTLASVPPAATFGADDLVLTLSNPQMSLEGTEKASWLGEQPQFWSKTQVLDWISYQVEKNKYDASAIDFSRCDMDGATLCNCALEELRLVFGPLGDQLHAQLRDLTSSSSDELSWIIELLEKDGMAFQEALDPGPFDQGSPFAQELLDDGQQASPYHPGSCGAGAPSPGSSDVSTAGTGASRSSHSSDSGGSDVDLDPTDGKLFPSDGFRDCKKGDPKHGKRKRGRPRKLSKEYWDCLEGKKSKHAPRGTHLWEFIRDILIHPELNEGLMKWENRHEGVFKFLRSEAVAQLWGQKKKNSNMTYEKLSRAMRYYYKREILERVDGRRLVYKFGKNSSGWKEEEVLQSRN
# In short: as §1
# CRX = CRX (Homo sapiens, UniProt O43186 1-299); details: protein: recombinant; tags: N-terminal GST; dsDNA, one strand shown
# Sequence of CRX (O43186 whole entry): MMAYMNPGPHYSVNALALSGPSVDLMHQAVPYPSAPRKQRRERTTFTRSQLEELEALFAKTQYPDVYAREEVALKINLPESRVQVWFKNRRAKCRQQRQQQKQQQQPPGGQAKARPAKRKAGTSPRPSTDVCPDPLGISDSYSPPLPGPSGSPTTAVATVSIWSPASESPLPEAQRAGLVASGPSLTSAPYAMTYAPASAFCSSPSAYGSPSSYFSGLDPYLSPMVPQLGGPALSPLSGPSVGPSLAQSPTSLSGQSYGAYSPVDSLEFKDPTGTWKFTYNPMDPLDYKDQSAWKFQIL
# In short: as §1
# ETV1 = ETV1 (Homo sapiens, UniProt P50549 1-477); details: protein: recombinant; tags: N-terminal GST; dsDNA, one strand shown
# Sequence of ETV1 (P50549 whole entry): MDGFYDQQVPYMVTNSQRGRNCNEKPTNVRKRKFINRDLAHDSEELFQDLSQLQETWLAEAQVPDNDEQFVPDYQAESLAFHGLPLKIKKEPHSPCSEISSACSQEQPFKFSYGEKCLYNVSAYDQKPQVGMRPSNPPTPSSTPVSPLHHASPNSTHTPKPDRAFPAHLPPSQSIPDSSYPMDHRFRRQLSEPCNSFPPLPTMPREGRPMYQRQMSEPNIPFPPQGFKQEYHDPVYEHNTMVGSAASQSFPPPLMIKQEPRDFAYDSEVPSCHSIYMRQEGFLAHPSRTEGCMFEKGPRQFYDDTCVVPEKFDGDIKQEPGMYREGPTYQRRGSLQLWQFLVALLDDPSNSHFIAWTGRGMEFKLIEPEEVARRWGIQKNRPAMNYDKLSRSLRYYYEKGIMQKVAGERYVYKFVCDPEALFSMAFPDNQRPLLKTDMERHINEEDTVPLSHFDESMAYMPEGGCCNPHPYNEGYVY
# In short: as §1
sequence,measurement,setting,value
TTTCTC,binding signal,FLI1,"1.64 fold enrichment (6-mer frequency, TF over GST control)"
same,binding signal,ELK1,"1.66 fold enrichment (6-mer frequency, TF over GST control)"
same,binding signal,GABPA,"1.58 fold enrichment (6-mer frequency, TF over GST control)"
same,binding signal,ERG,"1.54 fold enrichment (6-mer frequency, TF over GST control)"
same,binding signal,ELF1,"1.62 fold enrichment (6-mer frequency, TF over GST control)"
same,binding signal,EHF,"1.59 fold enrichment (6-mer frequency, TF over GST control)"
same,binding signal,SPI1,"1.7 fold enrichment (6-mer frequency, TF over GST control)"
same,binding signal,SPIB,"1.63 fold enrichment (6-mer frequency, TF over GST control)"
same,binding signal,ELK3,"1.46 fold enrichment (6-mer frequency, TF over GST control)"
same,binding signal,FEV,"1.52 fold enrichment (6-mer frequency, TF over GST control)"
same,binding signal,ETV5,"1.53 fold enrichment (6-mer frequency, TF over GST control)"
same,binding signal,HSF1,"2.63 fold enrichment (6-mer frequency, TF over GST control)"
same,binding signal,SPIC,"1.55 fold enrichment (6-mer frequency, TF over GST control)"
same,binding signal,ELF4,"1.6 fold enrichment (6-mer frequency, TF over GST control)"
same,binding signal,ELK4,"1.78 fold enrichment (6-mer frequency, TF over GST control)"
same,binding signal,ETV2,"1.65 fold enrichment (6-mer frequency, TF over GST control)"
same,binding signal,ELF3,"1.86 fold enrichment (6-mer frequency, TF over GST control)"
same,binding signal,CRX,"1.67 fold enrichment (6-mer frequency, TF over GST control)"
same,binding signal,ETV1,"1.46 fold enrichment (6-mer frequency, TF over GST control)"
